# Measured values reported in PubChem BioAssay (NCATS).
# Inconclusive results are not listed. Activity calls are given as the source filed them. Unless noted, calls come from the whole dose curve; as a rule, active = well fitted curve in either direction with a large enough effect (not every such curve was filed as active); inconclusive = small, poorly fitted or top-dose-only effect, or another doubt; inactive = flat fitted curve, though single readings scatter.
# Tests used:
# [1] = biological target: Lysosomal acid glucosylceramidase (Homo sapiens) (UniProt P04062); assay: Glucocerebrosidase-p2 (AID 348; in the data active = potency below about 10 µM; note: potency is the fitted concentration of half-maximal effect); conditions: purified GBA, blue fluorogenic substrate, 40 min
# Sequence of Lysosomal acid glucosylceramidase (Homo sapiens) (P04062 whole entry, looked up): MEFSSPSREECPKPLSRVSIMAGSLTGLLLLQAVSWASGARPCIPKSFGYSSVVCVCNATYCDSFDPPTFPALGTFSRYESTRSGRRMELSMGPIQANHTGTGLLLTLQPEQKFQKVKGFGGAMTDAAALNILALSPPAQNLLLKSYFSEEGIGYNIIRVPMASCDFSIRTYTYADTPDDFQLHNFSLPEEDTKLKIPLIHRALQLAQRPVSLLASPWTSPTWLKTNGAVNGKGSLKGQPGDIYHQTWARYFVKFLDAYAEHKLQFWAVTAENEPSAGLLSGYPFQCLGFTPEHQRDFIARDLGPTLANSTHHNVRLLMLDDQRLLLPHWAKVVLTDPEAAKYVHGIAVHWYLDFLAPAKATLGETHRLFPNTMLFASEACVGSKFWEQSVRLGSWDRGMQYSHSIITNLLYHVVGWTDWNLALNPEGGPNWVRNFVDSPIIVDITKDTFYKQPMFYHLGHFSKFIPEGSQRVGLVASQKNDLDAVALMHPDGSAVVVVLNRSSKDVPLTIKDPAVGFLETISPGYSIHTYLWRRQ
# Procedure, shortened: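 Compounds titrated from 0.6 nM upwards against 0.2 nM enzyme in pH 5.9 citric acid/KH2PO4, taurocholate, tween-20; blue fluorogenic substrate 80 uM, 40 min room temperature, stopped and read Ex 365/Em 440 for AC50.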
# [2] = AP1 Signaling Pathway (AID 357); conditions: ME-180 AP-1-bla reporter, EGF-induced, beta-lactamase ratio, 5 h; at 7.69 µM (top of the series) unless noted;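 note: ME-180 reporter cells stimulated with EGF at its EC50 level; % is set by controls: 0 for no effect and ±100 for the full control effect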
# Procedure, shortened: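 In this screen, ME-180 cells in Opti-MEM with 0.5% dialyzed FBS received EC50 EGF and compound titrations for 5 h. AP-1 reporter beta-lactamase was detected via CCF4 ratio, giving AC50 for positive and negative modulators.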
# [3] = biological target: Cytochrome P450 1A2 (Homo sapiens) (UniProt P05177); assay: p450-cyp1a2 (AID 410; calls by dose curve; note: potency is the fitted concentration of half-maximal effect;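 for activity change, negative = inhibition: -100% = full effect of reference inhibitor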); conditions: recombinant CYP1A2, luciferin-ME demethylation, luminescence; series mostly up to 57 µM
# Sequence of Cytochrome P450 1A2 (Homo sapiens) (P05177 whole entry, looked up): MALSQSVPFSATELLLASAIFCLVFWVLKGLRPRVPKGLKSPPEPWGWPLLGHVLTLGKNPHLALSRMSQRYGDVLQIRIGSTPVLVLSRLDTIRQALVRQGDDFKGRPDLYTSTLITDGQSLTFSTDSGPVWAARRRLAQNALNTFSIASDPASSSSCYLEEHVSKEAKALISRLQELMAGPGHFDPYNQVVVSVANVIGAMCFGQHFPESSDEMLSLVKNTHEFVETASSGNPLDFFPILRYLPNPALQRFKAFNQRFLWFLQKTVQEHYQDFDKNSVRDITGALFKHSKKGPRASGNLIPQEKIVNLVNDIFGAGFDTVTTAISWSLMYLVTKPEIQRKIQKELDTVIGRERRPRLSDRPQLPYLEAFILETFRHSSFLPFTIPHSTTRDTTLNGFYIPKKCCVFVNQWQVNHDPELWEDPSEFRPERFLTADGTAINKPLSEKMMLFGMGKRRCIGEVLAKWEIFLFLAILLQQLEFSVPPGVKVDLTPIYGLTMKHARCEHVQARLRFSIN
# Procedure, shortened: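 20nM CYP1A2 with 100uM Luciferin-ME (at Km) in 100mM KPO4; compound preincubated 10 min, NADPH regeneration added, 60 min at room temperature. Luciferin quantified by luminescence after detection reagent; normalized to 57 uM furafylline.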
# [4] = Stat Signaling Pathway (AID 446); conditions: ME-180 SIE beta-lactamase reporter, IL-6 stimulated, 5 h; at 7.69 µM (top of the series) unless noted;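 note: ME-180 cervical cancer cells given 40 pM IL-6 alongside compound; SIE-controlled beta-lactamase reporter measured as 460/530 nm FRET emission ratio; % is set by controls: 0 for no effect and ±100 for the full control effect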
# Procedure, shortened: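 ME-180 cells carrying a SIE-driven beta-lactamase reporter are stimulated with 40 pM IL-6 for 5 h at 37C in the presence of compound. The 460/530 nm FRET substrate ratio is read after 2.5 h at RT. Data are normalised to 300 pM IL-6 and to 125 nM JAK inhibitor controls.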
# [5] = biological target: Glucocorticoid receptor (Homo sapiens) (UniProt P04150); assay: GR-EFC Redistribution (AID 451; calls by dose curve; note: potency is the fitted concentration of half-maximal effect); conditions: CHO-K1 GR-EFC translocation, beta-gal luminescence, 2 h
# Sequence of Glucocorticoid receptor (Homo sapiens) (P04150 whole entry, looked up, the tested form may be a part): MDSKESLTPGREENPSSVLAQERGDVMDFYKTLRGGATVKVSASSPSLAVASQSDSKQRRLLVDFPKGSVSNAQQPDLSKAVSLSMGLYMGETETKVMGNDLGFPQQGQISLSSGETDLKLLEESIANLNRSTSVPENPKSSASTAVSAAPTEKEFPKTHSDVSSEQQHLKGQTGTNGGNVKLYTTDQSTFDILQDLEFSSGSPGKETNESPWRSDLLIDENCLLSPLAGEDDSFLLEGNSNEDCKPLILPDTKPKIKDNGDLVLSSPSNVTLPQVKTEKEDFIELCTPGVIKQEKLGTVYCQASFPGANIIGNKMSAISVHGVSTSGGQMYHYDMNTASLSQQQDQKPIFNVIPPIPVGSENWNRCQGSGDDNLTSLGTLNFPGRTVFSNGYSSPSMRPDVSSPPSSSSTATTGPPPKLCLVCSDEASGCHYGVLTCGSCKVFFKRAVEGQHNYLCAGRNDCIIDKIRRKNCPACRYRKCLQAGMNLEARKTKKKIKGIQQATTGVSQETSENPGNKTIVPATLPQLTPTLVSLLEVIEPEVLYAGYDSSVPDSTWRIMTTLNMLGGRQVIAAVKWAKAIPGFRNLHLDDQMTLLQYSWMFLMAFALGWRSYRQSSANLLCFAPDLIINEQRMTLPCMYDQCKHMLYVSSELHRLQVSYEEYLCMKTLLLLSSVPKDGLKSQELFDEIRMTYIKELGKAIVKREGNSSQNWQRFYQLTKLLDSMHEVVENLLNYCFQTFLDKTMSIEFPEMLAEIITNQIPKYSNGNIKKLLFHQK
# Procedure, shortened: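 CHO-K1 cells expressing nuclear EA and GR-ED fragments of b-gal; compounds titrated up to 46 uM final, 2 h at 37 C. GR nuclear translocation read as complemented b-gal luminescence after 1 h RT detection.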
# [6] = biological target: Mitogen-activated protein kinase 10 (Mus musculus) (UniProt Q61831); assay: JNK3 AlphaScreen Assay (AID 530); conditions: JNK3 lysate, c-Jun phosphorylation; series mostly up to 57.1 µM;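 note: kinase came from lysate of stimulated human HepG2 cells; signal reports phosphorylation of biotinylated GST-cJun 1-79 at Ser73 with 10 µM ATP; % is set by controls: 0 for no effect and ±100 for the full control effect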
# Procedure, shortened: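 Pre-activated (IL-1β/TNFα) JNK3 in HepG2 lysates phosphorylates biotin-GST-cJun(1-79), 10 uM ATP; anti-phospho-cJun(Ser73) AlphaScreen read at room temperature, pH 7.6 Tris buffer. Compounds pre-incubated 15 min as titrations.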
# [7] = biological target: 3',5'-cyclic-AMP phosphodiesterase 4B (Homo sapiens) (UniProt Q07343); assay: qHTS Assay for Inhibitors of PDE-IV (AID 607; active = well fitted activation curve with a large enough effect in the main read-out, with a control signal flat, not every such curve was filed as active; note: % of control where 0% means no effect); conditions: HEK293 ACTOne CNG channel cells, membrane potential fluorescence; series mostly up to 22.9 µM
# Sequence of 3',5'-cyclic-AMP phosphodiesterase 4B (Homo sapiens) (Q07343 whole entry, looked up): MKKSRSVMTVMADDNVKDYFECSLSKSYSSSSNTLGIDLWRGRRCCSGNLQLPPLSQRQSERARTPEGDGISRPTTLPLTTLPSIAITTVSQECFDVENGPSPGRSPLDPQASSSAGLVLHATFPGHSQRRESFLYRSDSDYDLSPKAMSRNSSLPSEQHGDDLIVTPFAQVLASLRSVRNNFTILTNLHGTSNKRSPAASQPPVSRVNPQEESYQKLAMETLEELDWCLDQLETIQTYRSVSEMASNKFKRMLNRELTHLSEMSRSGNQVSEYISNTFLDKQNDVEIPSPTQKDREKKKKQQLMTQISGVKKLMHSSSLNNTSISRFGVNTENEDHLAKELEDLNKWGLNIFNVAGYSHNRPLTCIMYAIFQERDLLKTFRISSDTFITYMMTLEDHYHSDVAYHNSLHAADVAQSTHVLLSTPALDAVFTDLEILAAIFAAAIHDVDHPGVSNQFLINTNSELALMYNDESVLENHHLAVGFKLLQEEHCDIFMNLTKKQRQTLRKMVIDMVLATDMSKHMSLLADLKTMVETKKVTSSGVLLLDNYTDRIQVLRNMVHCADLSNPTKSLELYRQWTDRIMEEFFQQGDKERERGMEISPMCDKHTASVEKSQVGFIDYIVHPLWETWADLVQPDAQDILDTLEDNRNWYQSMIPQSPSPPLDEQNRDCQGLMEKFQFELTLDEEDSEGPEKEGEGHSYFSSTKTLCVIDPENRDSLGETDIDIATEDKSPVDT
# Procedure, shortened: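 HEK293 ACTOne cells with CNG channel (1000/well), endogenous PDE4; membrane potential dye, compounds up to 22.9 uM final. Fluorescence Ex 535/Em 590; RO 20-1724 (100 uM final) as reference.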
# [8] = biological target: Cytochrome P450 2C9 (Homo sapiens) (UniProt P11712); assay: qHTS Assay for Inhibitors and Substrates of Cytochrome P450 2C9 (AID 883; active = well fitted curve in the direction sought with a large enough effect; an effect the other way counts as inactive or inconclusive; note: potency is the fitted concentration of half-maximal effect; nearly all actives have a fitted effect of over 60% in size); conditions: recombinant CYP2C9, luciferin-H luminescence, 60 min; series mostly up to 57.1 µM
# Sequence of Cytochrome P450 2C9 (Homo sapiens) (P11712 whole entry, looked up): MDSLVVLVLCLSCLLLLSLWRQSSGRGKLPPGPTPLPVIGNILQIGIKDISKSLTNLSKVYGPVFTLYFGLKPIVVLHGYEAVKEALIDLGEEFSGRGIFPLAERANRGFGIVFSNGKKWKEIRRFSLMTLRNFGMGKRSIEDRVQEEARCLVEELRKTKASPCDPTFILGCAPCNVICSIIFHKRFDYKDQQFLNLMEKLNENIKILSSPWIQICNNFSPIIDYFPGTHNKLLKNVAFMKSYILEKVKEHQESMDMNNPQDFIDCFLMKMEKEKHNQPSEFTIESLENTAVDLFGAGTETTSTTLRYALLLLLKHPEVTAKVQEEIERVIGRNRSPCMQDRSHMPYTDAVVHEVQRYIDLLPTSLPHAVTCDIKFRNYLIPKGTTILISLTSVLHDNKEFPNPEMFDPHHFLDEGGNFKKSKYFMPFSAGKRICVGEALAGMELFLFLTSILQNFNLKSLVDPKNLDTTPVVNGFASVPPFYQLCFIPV
# Procedure, shortened: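 Human CYP2C9 (10nM) with Luciferin-H at 100uM (its KM) in 25mM KPO4; compound preincubated 10 min at 37C, then NADPH regeneration for 60 min at 37C. Luciferin read by luminescence after detection reagent; normalized to 57uM sulphaphenazole as full inhibition.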
# [9] = biological target: Cytochrome P450 3A4 (Homo sapiens) (UniProt P08684); assay: qHTS Assay for Activators of Cytochrome P450 3A4 (AID 885; active = well fitted curve in the direction sought with a large enough effect; an effect the other way counts as inactive or inconclusive; note: nearly all actives have a fitted effect of over 65% in size); conditions: recombinant CYP3A4, Luciferin-PPXE luminescence, 60 min; series mostly up to 57.1 µM
# Sequence of Cytochrome P450 3A4 (Homo sapiens) (P08684 whole entry, looked up): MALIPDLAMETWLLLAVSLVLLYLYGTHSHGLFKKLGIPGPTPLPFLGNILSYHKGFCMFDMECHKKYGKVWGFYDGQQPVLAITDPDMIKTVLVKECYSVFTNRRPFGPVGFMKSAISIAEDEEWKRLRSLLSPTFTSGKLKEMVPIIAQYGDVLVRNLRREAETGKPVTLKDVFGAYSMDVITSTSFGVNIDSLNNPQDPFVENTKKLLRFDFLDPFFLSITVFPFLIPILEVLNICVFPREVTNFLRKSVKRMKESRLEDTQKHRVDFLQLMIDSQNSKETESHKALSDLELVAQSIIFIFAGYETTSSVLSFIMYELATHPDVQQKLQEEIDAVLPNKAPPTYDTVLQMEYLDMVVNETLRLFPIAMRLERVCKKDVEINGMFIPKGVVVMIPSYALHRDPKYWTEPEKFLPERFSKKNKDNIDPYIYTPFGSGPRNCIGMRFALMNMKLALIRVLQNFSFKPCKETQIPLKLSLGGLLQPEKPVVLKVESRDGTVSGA
# Procedure, shortened: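 Human CYP3A4 (20 nM) with Luciferin-PPXE at 25 uM (its KM) in 200 mM KPO4; 10 min compound preincubation, then NADPH regeneration and 60 min reaction at RT. Luciferin read by luminescence; normalized to 57 uM ketoconazole full inhibition.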
# [10] = qHTS Assay for Lipid Storage Modulators (AID 1519; calls by dose curve); conditions: Drosophila S3 cells, BODIPY lipid droplet/cell ratio, laser cytometry, cells loaded with oleic acid; for activity change, negative = inhibition: at 57.5 µM (top of the series)
# Procedure, shortened: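 Cells seeded at 5,000 per well were treated with compounds over a concentration series and loaded with oleic acid (400 uM, as added). Lipid droplet fluorescence (488 nm excitation, 500-530 nm channel) was read by laser-scanning cytometry and normalized to 20 uM Triacsin C.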
# [11] = Primary qHTS for small molecule stabilizers of the endoplasmic reticulum resident proteome: Secreted ER Calcium Modulated Protein (SERCaMP) assay (AID 1508630; active = well fitted curve in the direction sought with a large enough effect; an effect the other way counts as inactive or inconclusive; note: % is set by controls: 0 for no effect and ±100 for the full control effect); conditions: SH-SY5Y GLuc-SERCaMP (Gaussia luciferase released on ER calcium loss) secretion, thapsigargin, luminescence; series mostly up to 38.4 µM
# Procedure, shortened: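 GLuc-SERCaMP-expressing SH-SY5Y cells, pretreated 16 h with compound, are challenged with thapsigargin to empty ER calcium stores; after 4 h, coelenterazine is added directly to the medium and luminescence is imaged.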
# [12] = biological target: Glucocorticoid receptor (Homo sapiens) (UniProt P04150); assay: GR-GFP Redistribution (AID 450;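 active = compounds whose dose series gives a full or clear partial fitted curve of increased nuclear translocation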; note: potency is the fitted concentration of half-maximal effect); conditions: U2OS GR-GFP nuclear translocation, laser cytometry, 2 h
# [13] = Confirmation and Secondary Assay for Modulators of Hemoglobin Beta Chain Splicing at IVS2 654 locus (AID 910; active = well fitted curve in the direction sought with a large enough effect; an effect the other way counts as inactive or inconclusive;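 note: HeLa cells stably carrying EGFP split by mutant beta-globin IVS2-654 intron; % of control where 0% means no effect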); conditions: HeLa EGFP-654 splicing reporter, GFP fluorescence, 48 h; series mostly up to 38.3 µM
# Procedure, shortened: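 HeLa cells stably expressing EGFP interrupted by β-globin IVS2-654 intron, seeded overnight in Opti-MEM/2% FCS, then treated 2 days at 37 °C. Restored splicing read as total peak GFP intensity per well by laser scanning cytometry (488 nm excitation, 500–520 nm emission); 500 nM antisense PNA as control.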
# [14] = Confirmation and Secondary Assay for Modulators of Hemoglobin Beta Chain Splicing at IVS2 705 locus (AID 930; active = well fitted curve in the direction sought with a large enough effect; an effect the other way counts as inactive or inconclusive;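 note: HeLa cells stably expressing the EGFP-705 splicing reporter; % of control where 0% means no effect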); conditions: HeLa EGFP-705 splicing reporter, GFP fluorescence, 48 h; series mostly up to 38.3 µM
# Procedure, shortened: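 HeLa cells stably carrying EGFP interrupted by mutant beta-globin IVS2-705 intron (CMV-driven) were seeded at 500 cells/well, treated next day with compound for 2 days at 37C; corrected splicing restores EGFP, read as total peak GFP intensity per well.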
# [15] = biological target: Ubiquitin carboxyl-terminal hydrolase 1 (Homo sapiens) (UniProt O94782); assay: Inhibitors of USP1/UAF1: Pilot qHTS (AID 504865; active = well fitted curve in the direction sought with a large enough effect; an effect the other way counts as inactive or inconclusive;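 note: rhodamine fluorescence freed from ubiquitin-rhodamine substrate followed over time; top concentration of the series differs between compounds; % is set by controls: 0 for no effect and ±100 for the full control effect; nearly all actives have a fitted effect of over 35% in size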); conditions: purified USP1/UAF1, Ub-rhodamine cleavage fluorescence; series mostly up to 54.9 µM
# Sequence of Ubiquitin carboxyl-terminal hydrolase 1 (Homo sapiens) (O94782 whole entry, looked up): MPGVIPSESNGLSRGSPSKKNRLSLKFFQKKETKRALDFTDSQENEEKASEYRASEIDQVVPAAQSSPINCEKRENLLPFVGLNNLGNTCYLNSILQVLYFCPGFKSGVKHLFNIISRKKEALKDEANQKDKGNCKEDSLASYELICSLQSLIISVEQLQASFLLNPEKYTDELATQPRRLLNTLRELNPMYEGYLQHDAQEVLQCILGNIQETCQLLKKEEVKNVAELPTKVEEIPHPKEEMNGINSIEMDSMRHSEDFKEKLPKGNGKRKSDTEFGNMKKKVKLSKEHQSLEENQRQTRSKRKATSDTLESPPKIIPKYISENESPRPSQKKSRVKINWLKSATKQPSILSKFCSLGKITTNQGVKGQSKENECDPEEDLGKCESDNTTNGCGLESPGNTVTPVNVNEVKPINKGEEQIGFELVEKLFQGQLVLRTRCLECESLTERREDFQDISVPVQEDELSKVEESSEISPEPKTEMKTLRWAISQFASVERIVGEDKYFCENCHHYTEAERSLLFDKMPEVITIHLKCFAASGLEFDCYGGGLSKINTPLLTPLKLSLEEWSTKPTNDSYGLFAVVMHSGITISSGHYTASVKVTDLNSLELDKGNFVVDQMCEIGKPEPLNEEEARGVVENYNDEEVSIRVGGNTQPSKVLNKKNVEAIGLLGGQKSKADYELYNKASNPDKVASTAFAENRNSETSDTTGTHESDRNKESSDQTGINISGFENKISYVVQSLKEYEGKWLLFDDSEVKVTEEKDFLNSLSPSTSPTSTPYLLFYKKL
# Procedure, shortened: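 Deubiquitinase activity followed as kinetic rhodamine fluorescence release from 150 nM Ub-Rho. 1 nM USP1/UAF1 with compound, after 15 min room-temperature preincubation, in HEPES pH 7.8 buffer containing TCEP, EDTA, BSA and Tween-20.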
# [16] = measured here: cell count channel max response
# [17] = measured here: lipid channel max response
Structure (SMILES),Potency [1],"activity change, negative = inhibition [2]",Potency [3],"activity, negative = inhibition [4]",Potency [5],Potency [6],Potency [7],Potency [8],Potency [9],"activity change, negative = inhibition [10]","max response [10, 16]","max response [10, 17]",outcome [11],Potency [12],Potency [13],outcome [14],Potency [15]
O=C(c1ccco1)N1CCC2(CCN(Cc3ccncc3)CC2)CC1,> 11.4 µM (inactive),1.28% (inactive),20 µM (active),-11.4% (inactive),> 46 µM (inactive),inactive,inactive,7.94 µM (active),inactive,6.5% (inactive),12.7%,20.5%,inactive,,,,
COCC(=O)N1CCC2(CC1)CCN(c1cccc(-c3ccccc3)c1)CC2,> 11.4 µM (inactive),-4.83% (inactive),5.01 µM (active),-8.32% (inactive),> 46 µM (inactive),inactive,inactive,,,-0.758% (inactive),-9.9%,-7.13%,inactive,,,,
COc1ccccc1CNc1nc(-c2ccccc2CN(C)C)nc2ccccc12,> 11.4 µM (inactive),16.7% (inactive),0.794 µM (active),-12.4% (inactive),> 46 µM (inactive),inactive,,,inactive,3.53% (inactive),-19.9%,-15.9%,inactive,> 46 µM (inactive),inactive,inactive,inactive
COCC(=O)N1CCC2(CCCN(Cc3ccccc3OC)C2)CC1,> 11.4 µM (inactive),-2.02% (inactive),inactive,10.7% (inactive),> 46 µM (inactive),inactive,inactive,,,-6.35% (inactive),2.52%,0.269%,inactive,,,,
CC(C)CN1CCC2(CC1)CCN(C(=O)c1cc(C(F)(F)F)cc(C(F)(F)F)c1)CC2,> 11.4 µM (inactive),3.4% (inactive),inactive,0.414% (inactive),> 46 µM (inactive),inactive,inactive,,,-2.84% (inactive),-18.2%,-17.3%,inactive,,,,
CN1CCCC2(CCN(S(=O)(=O)c3ccccc3)CC2)C1,> 11.4 µM (inactive),17.6% (inactive),20 µM (active),-3% (inactive),> 46 µM (inactive),inactive,inactive,,,2.33% (inactive),19.8%,25%,inactive,,,,
CN(C)Cc1ccccc1-c1cncnc1NC1CC1,> 11.4 µM (inactive),-1.86% (inactive),15.8 µM (active),2.98% (inactive),> 46 µM (inactive),inactive,inactive,,inactive,6.51% (inactive),18.3%,22.5%,inactive,> 46 µM (inactive),inactive,inactive,inactive
